Experimental findings from PubChem BioAssay (NCI) are described below.

Some test systems named below: SR leukemia; OVCAR-8 ovarian; OVCAR-5 ovarian; SK-OV-3 ovarian; IGROV1 ovarian; OVCAR-3 ovarian; HS 578T breast; NCI/ADR-RES ovarian; OVCAR-4 ovarian; RPMI-8226 leukemia.
Holding throughout (assay): NCI-60 one-dose screen, 48 h (100 = growth as untreated, 0 = no growth, -100 = all killed)
What all share (conditions): 10 µM

About 83,000 compounds went through this panel and 20% of them were active in at least one assay; those are over-represented in the sample as a whole.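 48-hour exposure, single concentration, 96-well plates; percent growth endpoint where 0 means no net growth. Active: below 10.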 Values without a mark were called inactive. Activity calls are given as the source filed them.

`NC(=O)NC(=O)c1ccc(Cl)cc1`: the growth in the experiment on SR leukemia was 88.9%; in the experiment on OVCAR-8 ovarian, 106%; in the experiment with OVCAR-5 ovarian, 113%; with SK-OV-3 ovarian, 103%; with IGROV1 ovarian, 92.6%; in the experiment on OVCAR-3 ovarian, 125%. The growth is 97.9% in the experiment with HS 578T breast and 107% in the experiment on NCI/ADR-RES ovarian.

On to `Brc1cnc2ccccc2c1`, for which the growth in the experiment on SR leukemia was 103%; in the experiment on OVCAR-5 ovarian, 96.3%; in the experiment with OVCAR-4 ovarian, 118%; in the experiment on SK-OV-3 ovarian it was 111%; with IGROV1 ovarian, 107%; in the experiment on OVCAR-3 ovarian, 99.7%. Besides, in the experiment with NCI/ADR-RES ovarian, the growth is 102%.

As for `CC(C)(C)n1nc(C2CC2)c(Br)c1NC(=O)c1ccccc1F`, the growth is 96.7% with RPMI-8226 leukemia; 101% with OVCAR-8 ovarian; 104% in the experiment on OVCAR-5 ovarian; 87.1% in the experiment on OVCAR-4 ovarian; 94.5% in the experiment on SK-OV-3 ovarian; 99.3% in the experiment with IGROV1 ovarian. The figures for the growth in the experiment on OVCAR-3 ovarian and with HS 578T breast were 117% and 94.9%, respectively.

For the molecule `CC(=O)Nc1ccc(NC(C)=O)c2c1C(=O)c1ccccc1C2=O`, the growth is 78.9% in the experiment with SR leukemia; 92.8% in the experiment on OVCAR-8 ovarian; 88.4% in the experiment with OVCAR-5 ovarian; 88.5% in the experiment with SK-OV-3 ovarian; 67% in the experiment with IGROV1 ovarian; 104% in the experiment with OVCAR-3 ovarian. Moreover, the growth was 102% with HS 578T breast and 95.4% with NCI/ADR-RES ovarian.

Take `COc1ccc(/C(C#N)=C2C=C/C(=N/O)c3ccccc3\2)cc1`: the growth in the experiment on RPMI-8226 leukemia is 32.1%; in the experiment on OVCAR-8 ovarian, 18.9%; in the experiment with OVCAR-5 ovarian it was 27.3%; in the experiment on OVCAR-4 ovarian, 35.8%; in the experiment on SK-OV-3 ovarian it was -6.21% (active); in the experiment on IGROV1 ovarian, 22.3%. The growth in the experiment with OVCAR-3 ovarian is 1.6% (active); with HS 578T breast, 35.1%; in the experiment with NCI/ADR-RES ovarian it was 15.9%.

For `COc1cc(/C=C/C(=O)c2ccccc2)cc(OC)c1OC`, the growth with RPMI-8226 leukemia was 24.3%; with OVCAR-8 ovarian, 59.8%; with OVCAR-5 ovarian, 66.6%; with OVCAR-4 ovarian, 65%; with SK-OV-3 ovarian it was 79%; in the experiment on IGROV1 ovarian, 98.6%. For the same molecule, the growth was 59% in the experiment with OVCAR-3 ovarian, 106% with HS 578T breast and 43.1% in the experiment with NCI/ADR-RES ovarian.

Take `COC(=O)C(C)Oc1ccc(OC#N)cc1` (configuration not stated): the growth with RPMI-8226 leukemia was 103%; in the experiment on OVCAR-8 ovarian it was 104%; in the experiment with OVCAR-5 ovarian, 94.5%; with OVCAR-4 ovarian, 95.8%; in the experiment with SK-OV-3 ovarian, 103%; in the experiment with IGROV1 ovarian it was 105%. Further, the values for the growth in the experiment on OVCAR-3 ovarian, in the experiment with HS 578T breast and in the experiment on NCI/ADR-RES ovarian were 105%, 90.1% and 99.9%, respectively.

For `CC1(O)OC(COc2ccc(Cl)cc2)COC1O` (configuration not stated), the growth with RPMI-8226 leukemia was 109%; with OVCAR-8 ovarian, 100%; with OVCAR-5 ovarian, 111%; in the experiment with OVCAR-4 ovarian, 99.1%; in the experiment with SK-OV-3 ovarian, 116%; in the experiment on IGROV1 ovarian, 113%. For the same molecule, the growth was 116% in the experiment on OVCAR-3 ovarian, 95.5% with HS 578T breast and 103% in the experiment with NCI/ADR-RES ovarian.

Consider `CCS(=O)(=O)CCCl`, for which the growth in the experiment with RPMI-8226 leukemia was 101%; in the experiment on OVCAR-8 ovarian it was 104%; in the experiment with OVCAR-5 ovarian, 105%; in the experiment with OVCAR-4 ovarian, 101%; with SK-OV-3 ovarian, 104%; in the experiment with IGROV1 ovarian, 107%. Also, the figures for the growth in the experiment with OVCAR-3 ovarian, in the experiment on HS 578T breast and in the experiment on NCI/ADR-RES ovarian were 116%, 96.4% and 105%, respectively.

`CCCCCCCCCCCCCC(=O)Oc1ccc[nH]c1=O`: the growth with RPMI-8226 leukemia is 95.7%; with OVCAR-8 ovarian, 94.9%; in the experiment on OVCAR-5 ovarian, 97.1%; with OVCAR-4 ovarian, 102%; in the experiment with SK-OV-3 ovarian, 88.8%; in the experiment with IGROV1 ovarian it was 97.8%. Also, the growth is 103% with OVCAR-3 ovarian, 98.1% in the experiment on HS 578T breast and 99.8% in the experiment with NCI/ADR-RES ovarian.

Turning to `Cc1c(O)cnc2nn(-c3ccccc3)c(=N)n12`, the growth was 113% in the experiment on RPMI-8226 leukemia; 103% in the experiment on OVCAR-8 ovarian; 106% in the experiment with OVCAR-5 ovarian; 95.8% in the experiment on OVCAR-4 ovarian; 108% with SK-OV-3 ovarian; 113% in the experiment with IGROV1 ovarian. For the same molecule, the growth in the experiment with OVCAR-3 ovarian is 113%; in the experiment on HS 578T breast, 127%.

On to `CN(C)C(=O)Oc1cccc([N+](C)(C)C)c1`, for which the growth in the experiment with RPMI-8226 leukemia was 117%; with OVCAR-8 ovarian, 103%; in the experiment with OVCAR-5 ovarian, 104%; in the experiment on OVCAR-4 ovarian, 83.9%; in the experiment with SK-OV-3 ovarian, 107%; with IGROV1 ovarian, 115%. Also, the growth in the experiment with OVCAR-3 ovarian is 115%; in the experiment with HS 578T breast it was 107%; with NCI/ADR-RES ovarian it was 114%.

Regarding `CC1(C)N=C(N)N=C(N)N1c1ccc(Cl)cc1`, the growth is 52.7% in the experiment on SR leukemia; 30.8% in the experiment with OVCAR-8 ovarian; 55% in the experiment on OVCAR-4 ovarian; 61% in the experiment with SK-OV-3 ovarian; 35.9% in the experiment on IGROV1 ovarian; 69.9% in the experiment with OVCAR-3 ovarian.

For the molecule `COC(=O)c1cc(-c2ccc(Cl)c(Cl)c2)[nH]c(=O)c1C#N`, the growth in the experiment with RPMI-8226 leukemia was 112%; in the experiment on OVCAR-8 ovarian it was 101%; with OVCAR-5 ovarian, 99.2%; with OVCAR-4 ovarian, 103%; in the experiment on SK-OV-3 ovarian, 103%; with IGROV1 ovarian, 110%. The growth in the experiment on OVCAR-3 ovarian is 116%; in the experiment with HS 578T breast, 74.9%; in the experiment with NCI/ADR-RES ovarian, 105%.

For the molecule `CC1SC(N)=NC1=O` (configuration not stated), the growth with RPMI-8226 leukemia is 96.7%; in the experiment with OVCAR-8 ovarian, 105%; in the experiment with OVCAR-5 ovarian, 85.9%; with OVCAR-4 ovarian it was 117%; in the experiment with SK-OV-3 ovarian, 115%; in the experiment with IGROV1 ovarian, 108%. In addition, the growth with OVCAR-3 ovarian was 116%; in the experiment with HS 578T breast, 108%; with NCI/ADR-RES ovarian, 106%.

Consider `O=P(O)(O)OCC(O)CO` (configuration not stated), for which the growth was 99.6% in the experiment on SR leukemia; 109% in the experiment with OVCAR-8 ovarian; 101% in the experiment on OVCAR-5 ovarian; 88.3% in the experiment on OVCAR-4 ovarian; 106% in the experiment on SK-OV-3 ovarian; 112% in the experiment on OVCAR-3 ovarian. Moreover, the growth in the experiment on HS 578T breast and in the experiment on NCI/ADR-RES ovarian was 106% in each case.

`CC(C)NC(=O)OCc1c(COC(=O)NC(C)C)c(-c2ccc(Cl)c(Cl)c2)n2c1SCC2`: the growth in the experiment with RPMI-8226 leukemia was 36%; with OVCAR-8 ovarian it was 44.7%; with OVCAR-5 ovarian, -15.6% (active); with OVCAR-4 ovarian, 38.2%; in the experiment on SK-OV-3 ovarian, 21.9%; in the experiment on IGROV1 ovarian it was 3.1% (active). Also, the growth with OVCAR-3 ovarian is 47.2%; in the experiment on HS 578T breast, 36.3%.
